# This is a sample that favours compounds with a hit; in the whole collection about 2.3% have one here.
# HSP90 refold inh: inhibitors of HSP90 luciferase refolding in rabbit reticulocyte lysate. inhibition, % at 5.6 µM. luciferase refolding luminescence, 3 h. AID 1789. 290,000 tested, 0.91% active;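 active = inhibition above the screen-wide mean plus 3 SD, computed separately per campaign, cut at about 16% in these data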;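 also: inhibitors lower the luminescence because luciferase stays unfolded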
# SENP7 block: inhibitors of human SENP7 protease | Q9BQF6 | inhibition, % at 5 µM | 330,000 tested, 1.5% active | recombinant SENP7, Z-RLRGG-aminoluciferin luminescence, 40 min;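 active = inhibition above about 50% at the single test dose, limit read from the data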
# SENP8 block-1: inhibitors of human SENP8 protease; Q96LD8; purified SENP8, Z-RLRGG-aminoluciferin cleavage, luminescence; inhibition, % at 10 µM; 330,000 tested, 1.2% active; in the data active = inhibition above about 50%
# Target sequence (Q96LD8 whole entry, looked up): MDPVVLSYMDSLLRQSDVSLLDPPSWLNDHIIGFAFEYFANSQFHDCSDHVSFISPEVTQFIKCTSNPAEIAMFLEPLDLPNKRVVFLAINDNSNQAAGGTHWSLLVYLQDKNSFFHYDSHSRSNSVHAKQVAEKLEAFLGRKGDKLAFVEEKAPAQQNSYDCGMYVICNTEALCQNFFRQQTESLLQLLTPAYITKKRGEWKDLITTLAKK
# SENP8 block-2: inhibitors of human SENP8 protease | Q96LD8 | recombinant SENP8, Nedd8 substrate fluorescence | inhibition, % at 20 µM | 360,000 tested, 0.64% active | AID 602440; in the data active = inhibition mostly above about 40%, no sharp cut-off; inactive = mostly below about 27%
# SENP6 inh: inhibitors of human SENP6 protease | Q9GZR1 | Recombinant SENP6 catalytic domain, aminoluciferin luminescence | inhibition, % at 10 µM | 330,000 tested, 1.8% active | AID 2599;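 active = inhibition above about 50% at the single tested dose, limit read from the data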
# LGR2 antag: inhibitors of bursicon-induced Drosophila LGR2 receptor cAMP signaling; inhibition, % at 9.99 µM; AID 720647; 380,000 tested, 0.35% active; HEK293 LGR2, CRE-luciferase, bursicon-stimulated, 4 h;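 active = drop in luminescence signal, shown as inhibition above about 50% in the replicate tests, limit read from the data, passing the limit was not always enough; inconclusive = probably only some replicates passing the limit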;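 also: agonist challenge used bursicon conditioned medium at about half maximal strength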
# HSP90 confirm: HSP90 inhibition, confirmation assay; shares compounds with HSP90 refold inh; rabbit reticulocyte lysate, luciferase refolding luminescence, 3 h; inhibition, % at 5.9 µM; 2,300 tested, 64% active; AID 1846; in the data active = inhibition above about 18%
# FLuc counter: counter-screen for HSP90 inhibitors: inhibitors of firefly luciferase; 2,300 tested, 48% active; inhibition, % at 5.9 µM; shares compounds with HSP90 refold inh; AID 1847; purified native firefly luciferase, luminescence;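 active = inhibition above the mean inhibition of all tested sample wells plus 3 SD, cut at about 10% in these data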
# SENP8 confirm: human SENP8 inhibition, confirmed; inhibition, % at 12.5 µM; shares compounds with SENP7 block; Recombinant SENP8, Z-RLRGG-aminoluciferin luminescence, 60 min; 6,200 tested, 40% active;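 active = mean inhibition across replicates above about 50%, limit read from the data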
# SENP6 confirm: human SENP6 inhibition, confirmed; AID 488915; inhibition, % at 12.5 µM; recombinant SENP6, Z-RLRGG-aminoluciferin luminescence; 6,200 tested, 58% active; shares compounds with SENP7 block
# SENP7 confirm: confirmation of human SENP7 protease inhibitors; AID 488917; inhibition, % at 12.5 µM; 6,200 tested, 69% active; recombinant SENP7, Z-RLRGG-aminoluciferin luminescence, 40 min; shares compounds with SENP7 block
# Casp3 SENP sel: selectivity test for SENP inhibitors: human caspase-3 inhibition; shares compounds with SENP7 block; purified caspase-3, Z-DEVD-aminoluciferin luminescence, 60 min; inhibition, % at 12.5 µM; 6,200 tested, 60% active; AID 488918;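 active = mean inhibition above about 50%, limit read from the data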
# Target sequence (P42574 28-227 limits assumed): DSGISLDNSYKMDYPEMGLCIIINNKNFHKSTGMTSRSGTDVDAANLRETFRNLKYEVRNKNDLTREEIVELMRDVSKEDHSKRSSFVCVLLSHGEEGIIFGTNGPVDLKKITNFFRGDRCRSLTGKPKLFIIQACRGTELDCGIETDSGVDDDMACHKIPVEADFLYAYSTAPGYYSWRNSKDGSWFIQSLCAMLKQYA
# Luc interf: counter-screen for SENP inhibitors: luminescence interference; inhibition, % at 12.5 µM; shares compounds with SENP7 block; 6,200 tested, 39% active; Pre-incubated SENP8/Z-RLRGG-aminoluciferin, luciferase luminescence interference;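 active = mean inhibition above about 50% when retested at one dose, limit read from the data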
# Hits are given with their value; n = inactive; u = inconclusive; x = no result given.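 The calls were made as follows, unless noted: active = mean inhibition above about 50% in the one-dose retest (limit read from the data); inactive = the rest.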
SMILES,HSP90 refold inh,SENP7 block,SENP8 block-1,SENP8 block-2,SENP6 inh,LGR2 antag,HSP90 confirm,FLuc counter,SENP8 confirm,SENP6 confirm,SENP7 confirm,Casp3 SENP sel,Luc interf
COC(=O)C[C@@H]1CC[C@H]2[C@@H](COc3ccc(NC(=O)c4cccc(OC)c4)cc3C(=O)N2C)O1,x,x,x,x,x,n,x,x,x,x,x,x,x
COc1ccc(C(=O)/C=C/Nc2cc(C)ccn2)cc1,31.0,95.0,95.4,n,95.4,74.2,68.5,54.8,n,98.6,102.8,96.4,n
O=C(COc1ccc2c(c1)OCO2)Nc1nccs1,37,95,90,n,96,61,53,36,95,95,102,97,93
O=C(NCCc1ccccc1)c1ccc2c(c1)OCCO2,85,80,n,n,72,102,97,89,73,70,89,87,75
C[C@@H]1CN([C@@H](C)CO)C(=O)c2cc(C3=CCCC3)cnc2O[C@H]1CN(C)Cc1ccccc1C(=O)O,x,x,x,x,x,n,x,x,x,x,x,x,x
Cc1cc(C(=O)COC(=O)c2cccnc2Cl)c(C)n1CC1CCCO1 (stereo not drawn),78,93,90,n,90,x,86,82,95,96,101,98,80
Cc1c(Cc2ccc3c(c2)OCO3)sc(NC(=O)c2ccc3ccccc3c2)c1C(N)=O,n,n,n,n,n,x,x,x,x,x,x,x,x
COc1cccc(CNc2cccc3cccnc23)c1O,20,66,80,n,79,n,n,n,n,n,n,n,n
O=C(CCCc1ccccc1)c1ccc2c(c1)OCCO2,77,96,93,n,92,101,97,94,95,97,102,91,67
O=C1CC(O)(C(F)F)Oc2ccc3ccccc3c21 (stereo not drawn),n,n,n,n,n,n,x,x,x,x,x,x,x
COc1ccc(C=C2SC(=S)NC2=O)cc1,x,x,x,n,x,n,x,x,x,x,x,x,x
COc1nc(C)ccc1-c1noc(-c2ccco2)n1,19,61,n,n,70,n,33,24,51,57,85,69,n
Cc1ccc(C(=O)NCCc2ccccc2)cc1,62,54,n,n,53,x,78,74,n,n,77,79,58
C[C@@H]1CN([C@@H](C)CO)C(=O)Cc2cc(NS(=O)(=O)c3cccs3)ccc2O[C@@H]1CN(C)Cc1ccc(Cl)c(Cl)c1,x,x,x,x,x,n,x,x,x,x,x,x,x
COc1ccc2oc(C(=O)OC/C(O)=C(\C#N)c3nc4ccccc4[nH]3)c(C)c2c1,n,n,n,n,n,n,x,x,x,x,x,x,x
Cc1cccc(OCC(=O)O/N=C(\N)c2ccccn2)c1C,n,n,n,n,n,x,x,x,x,x,x,x,x
O=C(Nc1nc2ccccc2[nH]1)c1ccc(F)cc1,35,93,79,n,94,n,57,44,78,84,98,94,52
Cc1ccc(-c2nc(-c3ccncc3)no2)cc1C,21,78,79,n,85,u,29,25,53,58,76,66,n
COCCn1c(C)cc(C(=O)COC(=O)c2n[nH]c3ccccc23)c1C,44,86,82,n,71,x,66,69,94,94,100,92,87
COc1cccc(OCc2cc(/C=N/Nc3ccc(C(=O)O)cc3)ccc2OC)c1,54.8,n,79.6,n,86.9,n,65.9,55.8,58.2,84.4,95.4,n,n

# Screens (PubChem)
